# Screening results (PubChem BioAssay)
# LGR2 inh = blocks bursicon-induced cAMP signaling via Drosophila LGR2 | AID 720647 | HEK293 LGR2, CRE-luciferase, bursicon-stimulated, 4 h | inhibition, % at 9.99 µM | hit rate 0.35% among 380,000;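 active = drop in luminescence signal, shown as inhibition above about 50% in the replicate tests, limit read from the data, passing the limit was not always enough; inconclusive = probably only some replicates passing the limit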;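 note: agonist challenge used bursicon conditioned medium at about half maximal strength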
# TWEAK-Fn14 inh = blocks TWEAK-Fn14 interaction in a reporter cell assay; TWEAK-stimulated Fn14 reporter cells, luciferase luminescence, 8 h; inhibition, % at 10 µM; hit rate 2% among 360,000; AID 1159606; in the data active = inhibition above about 50%
# MITF TRPM1 HTS = increases MITF-driven TRPM1 promoter luciferase signal | AID 588334 | activation, % at 12.5 µM | SK-MEL-5 TRPM1-promoter luciferase, 24 h; % of positive control, neutral wells = 0 | hit rate 0.75% among 300,000;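 active = mean activation of at least 80% with every replicate also reaching 80%; inconclusive = mean reaches 80% but some replicate falls short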;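 note: 0% = neutral control wells and 100% = parthenolide positive control wells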
# TROY NFkB inh = TROY signaling inhibition. Q293 LMP1-TROYcd NF-kB luciferase reporter, 4 h. inhibition, % at 10 µM. hit rate 0.98% among 360,000. AID 1347056;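 active = compounds whose plate-normalised and pattern-corrected inhibition of the luciferase reporter signal at the single screening dose is 50% or more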
# TRPM1 prom inh = reduces MITF-dependent TRPM1 promoter luciferase signal; SK-MEL-5 TRPM1 promoter luciferase, 24 h; inhibition, % at 12.5 µM; hit rate 0.83% among 330,000; AID 488899;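 active = mean inhibition across replicates of 60% or more, whatever share of single replicates reaches that level; inconclusive = some that reach 60%, reason not given; inactive = mean inhibition across replicates below 60%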
# EBV LMP1 NFkB = reduces LMP1-driven NF-kappaB luciferase signal. LMP1-induced NF-kappaB luciferase reporter cells, luminescence. hit rate 0.69% among 350,000. AID 504558. inhibition, % at 12.5 µM; in the data active = inhibition above about 41%; inconclusive = no clear call, values can overlap the other calls;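 note: 0% = neutral control wells and 100% = reference inhibitor control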
# Starred values were filed as active, the others as inactive; ? = inconclusive; · = not tested or not shown; ! = not confirmed by another sample. Only some compounds are listed: those with a hit (about 3% of all), similar ones and a draw of the others.
SMILES,LGR2 inh,TWEAK-Fn14 inh,MITF TRPM1 HTS,TROY NFkB inh,TRPM1 prom inh,EBV LMP1 NFkB
O=S(=O)(NCC(Nc1ccc(Cl)cc1)c1ccccc1)c1ccc(Cl)cc1 (stereo unspecified),6,69*,-2,51*,3,-2
Cc1noc(C)c1NC(=O)N[C@H]1C=C[C@H](CC(=O)Nc2ccccc2)O[C@H]1CO,-1,·,·,·,·,·
C[C@@H]1CN([C@H](C)CO)C(=O)Cc2cc(NC(=O)CCN3CCOCC3)ccc2O[C@@H]1CN(C)Cc1ccc(Cl)c(Cl)c1,29,·,·,·,·,·
Cc1ccc(Nc2nc(N)nc(CSC(=S)N3CCOCC3)n2)cc1,·,-5,·,-43,-58,10
Cc1ccc(CNc2ncnc3ccc(-c4ccoc4C)cc23)o1,8,65*,·,-5,·,·
CCOCC(=O)Nc1nc2ccc(C)cc2s1,·,20,74,6,-76,-1
O=C(Nc1ccc(Cl)cc1)N1C[C@@H]2[C@H](c3ccccc31)[C@H](CO)N2C(=O)c1ccccn1,-30,·,·,·,·,·
CCN(CC)S(=O)(=O)c1cc(NC(=O)CSc2nc3c(cc2C#N)C(=O)CC(C)(C)C3)ccc1C,25,55*,-25,46,25,17
COc1ccc(OCCCC(=O)NC(C)c2ccccc2)cc1 (stereo unspecified),20,-16,3,8,-4,8
Cc1ccc(Cn2c(C(C)Nc3nc(-c4ccc(F)cc4)cs3)nc3cc(Cl)c(Cl)cc32)cc1 (stereo unspecified),-27,52*,-14,45,13,4
CCOc1ccc(C(=O)/C=C/c2ccc(SC)cc2)cc1,-6,-4,8,-41,-5,-11
C(=C\CSc1nnnn1-c1ccccc1)/CSc1nnnn1-c1ccccc1,·,10,-8,-3,8,-7
CCn1c(/C=C/c2c[nH]c3ccccc23)nc2ccccc2c1=O,-20,35,114*,-7,-113,-76
CCCNC(=O)N1[C@@H]2c3ccc(-c4cccc(F)c4)c(=O)n3C[C@H]1[C@H](CO)[C@H]2C(=O)NC1CCC1,1,·,·,·,·,·
CCN1CCN(Cc2ccc(NC(=O)c3cc(NC(=O)c4cc5cccc(OC)c5o4)cc(OC)c3)cc2C(F)(F)F)CC1,12,60*!,-15,-11,18,-103
CCOC(=O)CN1C(=O)S/C(=C/c2cc(C)n(-c3ccccn3)c2C)C1=O,·,6,53,0,-48,-15
CCC(=O)Nc1ccc2c(c1)C(=O)N(C)[C@@H]1CC[C@@H](CC(=O)NCc3ccccc3)O[C@@H]1CO2,-14,·,·,·,·,·
C#CCN(C[C@@H]1[C@@H](OC(=O)NCCCCCC)[C@@H](OC(=O)NCCCCCC)Cn2c(=O)ccc(=O)n21)S(=O)(=O)c1ccc(C)cc1,?,106*,·,88*,·,90*
COc1ccc2c3c(n(C)c2c1)[C@@H](CO)N(CC1CCOCC1)CC31CCN(C(C)=O)CC1,3,·,·,·,·,·
C[C@H]1CN([C@@H](C)CO)C(=O)c2cc(NC(=O)Cc3ccccc3)ccc2O[C@H]1CN(C)Cc1ccc(C(=O)O)cc1,-9,·,·,·,·,·
CC(c1ccccc1)N1C(=O)c2ccc(C(=O)Nc3ccc(Br)cc3C(=O)O)cc2C1=O (stereo unspecified),4,10,5,64*,-3,-1
COc1ccc2c3c([nH]c2c1)[C@H](CO)N(Cc1nccs1)CC31CN(Cc2cccnc2)C1,4,·,·,·,·,·
O=c1cc(-c2ccccc2)[nH]c2nc3ccccc3n12,·,55*,16,-5,-46,14
Nc1nc(Nc2ccc(Cl)cc2)nc2ccccc12,·,80*,·,14,4,1
Cn1c(CSCc2ccc(Cl)c(Cl)c2)nnc1SCC(=O)Nc1nccs1,·,51*,-5,20,5,5
SMILES,LGR2 inh,TWEAK-Fn14 inh,MITF TRPM1 HTS,TROY NFkB inh,TRPM1 prom inh,EBV LMP1 NFkB
CC(C)NC(=O)Nc1ccc2c(c1)C(=O)N([C@H](C)CO)C[C@@H](C)[C@H](CN(C)Cc1ccc(Cl)c(Cl)c1)OCCCC[C@@H](C)O2,2,·,·,·,·,·
CCOc1ccc(CNC(=O)C2CCN(c3nnc(C)c4c(C)n(-c5ccc(C)cc5)nc34)CC2)cc1,-19,-31,-94,4,95*,-6
N#Cc1c(NCCN)nc(-c2ccco2)c2c1CCCC2,·,-24,5,-3,-3,78*
Cc1ccc(S(=O)(=O)Nc2ccc3c(c2)C(=O)N([C@H](C)CO)C[C@H](C)[C@H](CN(C)C(=O)Nc2cccc4ccccc24)O3)cc1,-3,·,·,·,·,·
CN(C)CC(=O)N1[C@@H]2c3cccc(=O)n3C[C@@H]2[C@@H](CO)[C@@H]1C(=O)NCc1ccccc1F,-4,·,·,·,·,·
COc1cc(OC)cc(-c2cc3nc(C)c(CCC(=O)O)c(C)n3n2)c1,4,90*,·,58*,·,53*
Cc1ccc(S(=O)(=O)NCC[C@@H]2CC[C@H](NC(=O)c3ccccn3)[C@@H](CO)O2)cc1,-22,·,·,·,·,·
C[C@H](CO)N1C[C@H](C)[C@H](CN(C)Cc2ccc(Oc3ccccc3)cc2)Oc2cc(-c3ccncc3)ccc2S1(=O)=O,23,·,·,·,·,·
CCCCc1ccc(NC(=O)C2CCCO2)cc1 (stereo unspecified),·,-3,105*,-57,-98,-13
CCOC(=O)c1cc(-c2ccccc2)nn1Cc1cc(C)no1,-73,-22,87*,-46,-86,-16
C[C@H]1CN([C@@H](C)CO)C(=O)c2cccc(NC(=O)c3cnccn3)c2O[C@H]1CN(C)Cc1ccc(Cl)c(Cl)c1,-4,·,·,·,·,·
CC(=O)Nc1ccc(S(=O)(=O)NCC(=O)NCCCc2ccccc2)cc1,10,51*,-9,-8,12,0
CCCCC[C@H](O)/C=C/[C@@H]1[C@@H](C/C=C\CCCC(=O)OC)[C@@H](O)C[C@H]1O,·,-22,2,9,-4,15
COCCn1c(C)cc(C(=O)COC(=O)c2n[nH]c3ccccc23)c1C,·,86*,8,54*,-2,55*
CCc1cc(C(=O)N/N=C/c2ccc(O)cc2O)c2ccccc2n1,34,-21,-68,21,68*,11
Cc1ccc(-c2nc3ccc([N+](=O)[O-])cc3[nH]2)cc1,54*,51*,13,17,-14,-32
Cc1cc(C(=O)COC(=O)c2ccccc2O)c(C)n1Cc1cccs1,·,102*,-89,64*,90*,87*
Cc1cc(C)n(-c2cc(C(C)(C)C)nc3c(-c4ccc(Cl)cc4)cnn23)n1,·,-10,29,6,-25,-11
CCOC(=O)c1ccc(Nc2ncnc3nc[nH]c23)cc1,·,19,121*,-41,-120,-13
C[C@@H]1CN([C@H](C)CO)C(=O)Cc2cc(NC(=O)NC3CCCCC3)ccc2O[C@H]1CN(C)CC1CC1,1,·,·,·,·,·
COc1ccc(/C=N/Nc2nc3ccccc3[nH]2)c(OC)c1OC,28,78*,10,73*,-10,27
Cc1ccc2c(c1)sc(=NC(=O)c1cccs1)n2C,96*,89*,-32,59*,35,33
Cc1ccccc1Nc1nc(N)nc(CSc2nc3ccccc3c(=O)n2CCCO)n1,-12,1,22,-7,-20,13
c1ccc2[nH]c(-c3cnco3)cc2c1,-7,64*,-2,52*,6,-16
